Data published in PubChem BioAssay (Tox21).
Inconclusive results are not listed. The source made the active and inactive calls. Unless noted, calls come from the whole dose curve; as a rule, active = well fitted curve in the direction sought with a large enough effect in the repeat runs; inconclusive = weak or mixed curves; inactive = no such curve, though single readings can be large; an effect the other way counts as inactive or inconclusive.

How the values were obtained:
[1] = qHTS assay to identify aromatase inhibitors - cell viability counter screen (AID 743084);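 note: cells stimulated with testosterone during compound exposure; nearly all actives have a fitted effect of over 55% in size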
[2] = target: Aryl hydrocarbon receptor (Homo sapiens) (UniProt P35869); assay: qHTS assay to identify small molecule that activate the aryl hydrocarbon receptor (AhR) signaling pathway (AID 743085);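 note: HG2L7.5c1 human HepG2 liver cells with stably integrated DRE-driven firefly reporter; series mostly up to about 70 µM; nearly all actives have a fitted effect of over 15% in size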
Sequence of Aryl hydrocarbon receptor (Homo sapiens) (P35869 whole entry, looked up): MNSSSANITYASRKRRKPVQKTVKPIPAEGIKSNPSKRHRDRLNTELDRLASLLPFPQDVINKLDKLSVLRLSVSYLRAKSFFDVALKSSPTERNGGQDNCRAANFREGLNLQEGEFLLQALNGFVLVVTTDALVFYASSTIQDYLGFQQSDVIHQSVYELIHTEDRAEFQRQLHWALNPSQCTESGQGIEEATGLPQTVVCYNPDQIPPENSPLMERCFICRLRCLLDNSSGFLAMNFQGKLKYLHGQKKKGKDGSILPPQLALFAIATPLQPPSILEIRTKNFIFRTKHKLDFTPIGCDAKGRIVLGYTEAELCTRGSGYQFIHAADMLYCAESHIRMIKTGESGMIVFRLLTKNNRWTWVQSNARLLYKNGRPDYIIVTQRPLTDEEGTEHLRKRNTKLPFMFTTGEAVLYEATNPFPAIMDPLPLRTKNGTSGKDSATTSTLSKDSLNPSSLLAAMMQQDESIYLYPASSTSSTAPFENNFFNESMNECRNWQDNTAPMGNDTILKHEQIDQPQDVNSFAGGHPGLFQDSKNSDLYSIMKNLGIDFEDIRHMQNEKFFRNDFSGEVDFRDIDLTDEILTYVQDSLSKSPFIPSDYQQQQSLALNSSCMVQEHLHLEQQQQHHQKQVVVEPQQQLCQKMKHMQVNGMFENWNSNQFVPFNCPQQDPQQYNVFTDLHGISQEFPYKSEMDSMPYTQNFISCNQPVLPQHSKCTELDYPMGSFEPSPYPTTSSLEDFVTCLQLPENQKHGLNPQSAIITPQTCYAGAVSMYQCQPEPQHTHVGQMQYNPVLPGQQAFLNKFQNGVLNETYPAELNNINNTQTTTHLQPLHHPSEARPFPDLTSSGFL
How it was run: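 Cell line HG2L7.5c1 (human hepatoma, 20× DRE-luc). Plated, 5 h 37C, compound/DMSO added, 24 h 37C. CellTiter-Fluor 30 min 37C → fluorescence; then ONE-Glo 30 min RT → luminescence.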

[3] = qHTS assay to identify small molecule that activate the aryl hydrocarbon receptor (AhR) signaling pathway - cell viability counter screen (AID 743086);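 note: HepG2 liver cells carrying the AhR DRE luciferase reporter; series mostly up to about 70 µM; nearly all actives have a fitted effect of over 45% in size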
How it was run: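 Cytotoxicity counter screen: CellTiter-Fluor signal (30 min, 37 C) in 4000 HepG2 cells/well carrying the DRE-luciferase reporter, following 24 h compound exposure at 37 C.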

[4] = target: Peroxisome proliferator-activated receptor gamma (Homo sapiens) (UniProt P37231); assay: qHTS assay to identify small molecule agonists of the peroxisome proliferator-activated receptor gamma (PPARg) signaling pathway (AID 743094; active = well fitted activation curve with a large enough effect in the signal ratio in the repeat runs, not every such curve was filed as active; the % refers to the signal ratio)
Sequence of Peroxisome proliferator-activated receptor gamma (Homo sapiens) (P37231 whole entry, looked up): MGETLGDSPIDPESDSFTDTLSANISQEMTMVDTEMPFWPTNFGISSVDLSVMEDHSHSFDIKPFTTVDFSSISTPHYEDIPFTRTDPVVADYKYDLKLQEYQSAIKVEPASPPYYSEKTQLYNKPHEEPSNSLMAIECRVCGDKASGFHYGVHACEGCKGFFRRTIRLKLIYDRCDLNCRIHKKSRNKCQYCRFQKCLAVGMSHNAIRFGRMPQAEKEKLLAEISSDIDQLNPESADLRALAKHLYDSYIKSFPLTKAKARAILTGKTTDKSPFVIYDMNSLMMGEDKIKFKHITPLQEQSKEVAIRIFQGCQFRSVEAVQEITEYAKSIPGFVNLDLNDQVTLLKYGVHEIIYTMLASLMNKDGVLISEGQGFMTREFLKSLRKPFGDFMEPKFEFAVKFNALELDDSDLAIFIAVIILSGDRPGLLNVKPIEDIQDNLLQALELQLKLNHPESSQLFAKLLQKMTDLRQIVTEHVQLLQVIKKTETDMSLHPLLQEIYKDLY
How it was run: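 Agonist activity was taken from a beta-lactamase reporter (FRET substrate, 1 h at room temperature) in HEK293H cells carrying a PPARg UAS-bla construct. Compounds in DMSO were incubated 17 h at 37C after a 5 h cell pre-incubation.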

[5] = target: Peroxisome proliferator-activated receptor gamma (Homo sapiens) (UniProt P37231); assay: qHTS assay to identify small molecule antagonists of the peroxisome proliferator-activated receptor gamma (PPARg) signaling pathway (AID 743191; calls by dose curve; note: series mostly up to about 63 µM; nearly all actives have a fitted effect of over 30% in size)
How it was run: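 Beta-lactamase reporter under UAS control in HEK293H PPARg-bla cells; compound treatment 17 h at 37C. Read-out: fluorescence intensity after 1 h room-temperature incubation with LiveBLAzer B/G FRET substrate.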

[6] = qHTS assay to identify small molecule antagonists of the peroxisome proliferator-activated receptor gamma (PPARg) signaling pathway - cell viability counter screen (AID 743194); note: nearly all actives have a fitted effect of over 55% in size
How it was run: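 Viability was measured as CellTiter-Glo luminescence in GeneBLAzer PPARg UAS-bla HEK293H cells. These cells had been exposed 17 h at 37 C to compounds together with rosiglitazone at 50 nM final, with the beta-lactamase readout taken in the same wells.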

[7] = qHTS assay for small molecule agonists of the antioxidant response element (ARE) signaling pathway - cell viability counter screen (AID 743203; calls by dose curve; note: nearly all actives have a fitted effect of over 55% in size)
How it was run: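 Viability counter screen: CellTiter-Glo luminescence, read after 30 min at room temperature, in ARE-bla HepG2 wells. Compound exposure lasted 16 h at 37C/5% CO2, following a 5 h pre-incubation of the cells after plating.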

[8] = qHTS assay for small molecule activators of the heat shock response signaling pathway - cell viability counter screen (AID 743209); note: nearly all actives have a fitted effect of over 50% in size
How it was run: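 Cytotoxicity counter screen run in the same wells as the heat-shock bla reporter assay: HeLa HSE-bla cells, 5 h compound exposure at 37 C, viability read by CellTiter-Glo luminescence.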

[9] = qHTS assay for small molecule activators of the heat shock response signaling pathway (AID 743210; active = well fitted activation curve with a large enough effect in the signal ratio in the repeat runs, with a control signal flat, not every such curve was filed as active; the % refers to the signal ratio;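 note: HeLa cells with beta-lactamase reporter driven by heat shock elements; series mostly up to about 63 µM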)
How it was run: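 Fluorescence from a cleaved B/G FRET substrate (2.5 h, room temp) reports HSE-driven beta-lactamase in HeLa cells treated 5 h at 37 C with DMSO-dissolved compounds.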

[10] = qHTS assay to identify small molecule agonists of the peroxisome proliferator-activated receptor delta (PPARd) signaling pathway - cell viability counter screen (AID 743211); note: nearly all actives have a fitted effect of over 55% in size
How it was run: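 HEK293H PPARd-bla, 3000 cells/well; 5 h preincubation 37C/5% CO2; cpd in DMSO, 17 h 37C; B/G FRET substrate 2 h RT; CellTiter-Glo 30 min RT, luminescence.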

[11] = qHTS assay to identify small molecule antagonists of the peroxisome proliferator-activated receptor delta (PPARd) signaling pathway - cell viability counter screen (AID 743213); note: nearly all actives have a fitted effect of over 50% in size
How it was run: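 CellTiter-Glo was added to PPARd-bla HEK293H wells following 17 h compound treatment in the presence of 300 nM L165041. Luminescence was recorded after 30 min at room temperature.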

[12] = target: Bile acid receptor (Homo sapiens) (UniProt Q96RI1); assay: qHTS assay to identify small molecule antagonists of the farnesoid-X-receptor (FXR) signaling pathway (AID 743217; active = well fitted inhibition curve with a large enough effect in the signal ratio in the repeat runs, not every such curve was filed as active; the % refers to the signal ratio)
Sequence of Bile acid receptor (Homo sapiens) (Q96RI1 whole entry, looked up): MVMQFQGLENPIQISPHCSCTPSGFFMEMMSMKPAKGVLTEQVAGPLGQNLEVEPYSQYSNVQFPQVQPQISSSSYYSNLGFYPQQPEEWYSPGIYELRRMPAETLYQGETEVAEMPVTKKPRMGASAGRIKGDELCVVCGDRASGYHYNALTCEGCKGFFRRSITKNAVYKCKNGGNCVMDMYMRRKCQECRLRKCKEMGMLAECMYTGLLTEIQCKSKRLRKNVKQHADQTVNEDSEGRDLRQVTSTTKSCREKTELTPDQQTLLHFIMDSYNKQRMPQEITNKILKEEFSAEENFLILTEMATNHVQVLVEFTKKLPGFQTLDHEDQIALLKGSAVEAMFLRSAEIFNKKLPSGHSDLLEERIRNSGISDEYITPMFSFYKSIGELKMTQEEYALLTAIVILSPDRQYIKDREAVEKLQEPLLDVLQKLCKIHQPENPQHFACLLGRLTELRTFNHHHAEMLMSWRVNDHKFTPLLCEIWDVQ
How it was run: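 Antagonist mode: chenodeoxycholic acid at 50 uM final stimulates a UAS-driven beta-lactamase reporter in HEK 293T FXR-bla cells during 16 h, 37C compound exposure. Read-out is FRET substrate fluorescence after 2 h at room temperature.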

[13] = qHTS assay to identify small molecule agonists of the farnesoid-X-receptor (FXR) signaling pathway - cell viability counter screen (AID 743218); note: nearly all actives have a fitted effect of over 45% in size
How it was run: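 Viability counter screen in the same wells: CellTiter-Glo luminescence, 30 min room-temperature incubation, measured after the beta-lactamase read. Cells were GeneBLAzer FXR-UAS-bla HEK 293T, compound-treated 16 h at 37C.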

[14] = target: Bile acid receptor (Homo sapiens) (UniProt Q96RI1); assay: qHTS assay to identify small molecule agonists of the farnesoid-X-receptor (FXR) signaling pathway (AID 743220; active = well fitted activation curve with a large enough effect in the signal ratio in the repeat runs, not every such curve was filed as active; the % refers to the signal ratio)
How it was run: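 FXR-UAS-bla HEK 293T cells carrying a UAS-driven beta-lactamase reporter were plated for 5 h at 37C/5% CO2, then exposed to DMSO-dissolved Tox21 10K compounds for 16 h at 37C. A LiveBLAzer B/G FRET substrate was loaded for 2 h at room temperature before fluorescence reading.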

[15] = qHTS assay to identify small molecule antagonists of the farnesoid-X-receptor (FXR) signaling pathway - cell viability counter screen (AID 743221; active = well fitted cell-killing curve with a large enough effect in the repeat runs, not every such curve was filed as active; note: nearly all actives have a fitted effect of over 50% in size)
How it was run: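 Luminescence from CellTiter-Glo measures cytotoxicity in GeneBLAzer FXR-UAS-bla HEK 293T cells. Cells were exposed to compounds with 50 uM chenodeoxycholic acid (final) for 16 h at 37 C, in wells also used for the reporter readout.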

[16] = target: Vitamin D3 receptor (Homo sapiens) (UniProt P11473); assay: qHTS assay to identify small molecule agonists of the vitamin D receptor (VDR) signaling pathway (AID 743222; calls by dose curve)
Sequence of Vitamin D3 receptor (Homo sapiens) (P11473 whole entry, looked up): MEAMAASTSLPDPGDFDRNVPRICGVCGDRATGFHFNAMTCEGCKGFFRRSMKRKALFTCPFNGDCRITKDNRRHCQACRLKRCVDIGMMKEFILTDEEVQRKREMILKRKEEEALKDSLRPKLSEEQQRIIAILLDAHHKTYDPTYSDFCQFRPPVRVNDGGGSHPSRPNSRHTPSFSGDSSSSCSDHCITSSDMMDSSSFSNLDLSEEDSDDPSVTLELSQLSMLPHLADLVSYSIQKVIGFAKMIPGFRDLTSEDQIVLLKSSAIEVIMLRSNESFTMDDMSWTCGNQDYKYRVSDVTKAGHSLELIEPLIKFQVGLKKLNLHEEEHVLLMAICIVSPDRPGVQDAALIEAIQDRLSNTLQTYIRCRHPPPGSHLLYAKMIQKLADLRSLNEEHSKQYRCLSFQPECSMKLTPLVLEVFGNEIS
How it was run: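 Agonist mode, beta-lactamase reporter: fluorescence from LiveBLAzer B/G FRET substrate (2 h, room temperature) read after 16 h compound treatment at 37 C of VDR-bla cells, which were pre-incubated 4 h after seeding.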

[17] = target: Vitamin D3 receptor (Homo sapiens) (UniProt P11473); assay: qHTS assay to identify small molecule antagonists of the vitamin D receptor (VDR) signaling pathway (AID 743223; active = well fitted inhibition curve with a large enough effect in the signal ratio in the repeat runs, not every such curve was filed as active; the % refers to the signal ratio)
How it was run: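 Antagonist mode uses 1alpha,25-dihydroxyvitamin D3 at 3 nM final as stimulus. VDR-bla cells receive compounds in DMSO, incubate 16 h at 37C, then a beta-lactamase FRET substrate for 2 h at room temperature before fluorescence measurement.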

[18] = target: Peroxisome proliferator-activated receptor delta (Homo sapiens) (UniProt Q03181); assay: qHTS assay to identify small molecule antagonists of the peroxisome proliferator-activated receptor delta (PPARd) signaling pathway (AID 743215; active = well fitted inhibition curve with a large enough effect in the signal ratio in the repeat runs, not every such curve was filed as active; the % refers to the signal ratio;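 note: cells stimulated with agonist L165041 at 300 nM final during compound exposure; series mostly up to about 62 µM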)
Sequence of Peroxisome proliferator-activated receptor delta (Homo sapiens) (Q03181 whole entry, looked up): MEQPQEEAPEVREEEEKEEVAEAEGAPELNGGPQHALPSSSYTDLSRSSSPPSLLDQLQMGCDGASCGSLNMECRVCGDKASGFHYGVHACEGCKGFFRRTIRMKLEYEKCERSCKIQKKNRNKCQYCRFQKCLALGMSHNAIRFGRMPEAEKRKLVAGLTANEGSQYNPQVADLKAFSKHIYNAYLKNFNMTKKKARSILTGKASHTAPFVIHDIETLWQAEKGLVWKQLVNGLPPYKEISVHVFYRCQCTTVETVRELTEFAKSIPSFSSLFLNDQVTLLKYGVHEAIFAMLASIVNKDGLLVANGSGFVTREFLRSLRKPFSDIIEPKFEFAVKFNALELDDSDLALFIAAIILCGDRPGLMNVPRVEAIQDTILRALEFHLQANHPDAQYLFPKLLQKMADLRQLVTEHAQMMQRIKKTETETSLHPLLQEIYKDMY
How it was run: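 Agonist L165041 (300 nM final) added with compound to PPARd-bla HEK293H UAS-bla reporter cells; 17 h incubation at 37 C. Read-out: LiveBLAzer FRET substrate, 2 h at room temperature, fluorescence intensity.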

[19] = target: Peroxisome proliferator-activated receptor delta (Homo sapiens) (UniProt Q03181); assay: qHTS assay to identify small molecule agonists of the peroxisome proliferator-activated receptor delta (PPARd) signaling pathway (AID 743212; calls by dose curve;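 note: HEK293H cells with PPARd UAS beta-lactamase reporter GeneBLAzer system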)
How it was run: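 Steps: seed PPARd-bla HEK293H cells; incubate 5 h, 37 C, 5% CO2; add compounds in DMSO; incubate, 37 C; add LiveBLAzer B/G FRET substrate; hold 2 h at room temperature; measure fluorescence.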

[20] = qHTS assay for small molecule agonists of the antioxidant response element (ARE) signaling pathway (AID 743202; active = well fitted activation curve with a large enough effect in the signal ratio in the repeat runs, not every such curve was filed as active; the % refers to the signal ratio)
How it was run: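 Beta-lactamase reporter activity, read as fluorescence intensity, reflects ARE/Nrf2 pathway induction in HepG2 cells after 16 h compound exposure at 37 C; substrate loading was 2 h at room temperature.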

Measured: Potency

O=C1CCCN1C1CCCCC1
inactive: [1] | [2] | [3] | [4] | [5] | [6] | [7] | [8] | [9] | [10] | [11] | [12] | [13] | [14] | [15] | [16] | [17]

CCCCNC(=O)NCCCC
inactive: [1] | [2] | [3] | [4] | [5] | [6] | [7] | [8] | [9] | [10] | [11] | [18] | [13] | [15] | [16] | [17]

O=Cc1cccc([N+](=O)[O-])c1
inactive: [1] | [2] | [3] | [4] | [5] | [6] | [7] | [8] | [9] | [10] | [19] | [11] | [18] | [13] | [15] | [16] | [17]

O=c1n(CCO)c(=O)n(CCO)c(=O)n1CCO
inactive: [1] | [2] | [3] | [4] | [5] | [6] | [7] | [8] | [9] | [10] | [19] | [18] | [12] | [13] | [14] | [15] | [16] | [17]

CC(C[N+](C)(C)C)OC(N)=O (configuration not stated)
inactive: [1] | [2] | [3] | [4] | [5] | [6] | [20] | [7] | [8] | [9] | [10] | [11] | [18] | [12] | [13] | [14] | [15]

CC(C)(O)C(=O)c1ccccc1
inactive: [1] | [2] | [3] | [4] | [5] | [6] | [20] | [7] | [8] | [9] | [10] | [19] | [12] | [13] | [14] | [15] | [16]

CCCCCCOC(=O)CCCCC(=O)OCCCCCC
inactive: [1] | [2] | [3] | [4] | [5] | [6] | [7] | [8] | [9] | [10] | [19] | [11] | [18] | [12] | [15] | [16]

CCCCC(CC)COC(=O)c1ccccc1O (configuration not stated)
inactive: [1] | [2] | [3] | [4] | [5] | [6] | [20] | [7] | [9] | [10] | [19] | [11] | [18] | [13] | [15] | [16] | [17]

CO[Si](CCCOCC1CO1)(OC)OC (configuration not stated)
inactive: [1] | [2] | [3] | [4] | [5] | [6] | [7] | [8] | [9] | [10] | [19] | [11] | [13] | [15] | [16]

O=C1CCCC(=O)C1
inactive: [1] | [2] | [3] | [4] | [5] | [6] | [20] | [7] | [8] | [10] | [11] | [12] | [14] | [15] | [16] | [17]

OC[C@]1(O)OC[C@@H](O)[C@H](O)[C@@H]1O
inactive: [1] | [2] | [3] | [4] | [5] | [6] | [20] | [7] | [8] | [9] | [10] | [19] | [18] | [13] | [15] | [16] | [17]

Nc1nc2c(ncn2COC(CO)CO)c(=O)[nH]1
inactive: [1] | [2] | [3] | [4] | [5] | [6] | [20] | [7] | [8] | [9] | [10] | [19] | [11] | [18] | [13] | [15] | [16] | [17]

O=c1cc(CO)occ1O
inactive: [1] | [2] | [3] | [4] | [5] | [6] | [7] | [8] | [9] | [10] | [19] | [13] | [15] | [16] | [17]

NS(=O)(=O)c1ccc(C(=O)O)cc1
inactive: [1] | [2] | [3] | [4] | [5] | [6] | [20] | [7] | [8] | [10] | [11] | [18] | [12] | [13] | [14] | [15]

C=C(C)CS(=O)(=O)O
inactive: [1] | [2] | [3] | [4] | [5] | [6] | [7] | [8] | [9] | [10] | [19] | [11] | [12] | [14]

N[C@H](C(=O)O)c1ccc(O)cc1
inactive: [1] | [2] | [3] | [4] | [5] | [6] | [20] | [7] | [9] | [10] | [11] | [18] | [13] | [15] | [16] | [17]
